{
  "source": "ChEMBL document CHEMBL1157539",
  "about": "“Thousands of chemical starting points for antimalarial lead identification” (Nature, 2010)",
  "data": [
    {"test_system": "Plasmodium falciparum", "experiment": "GSK_TCMDC: Inhibition of Plasmodium falciparum 3D7 in whole red blood cells, using parasite LDH activity as an index of growth. Test compounds present at 2uM", "format": "functional", "units": {"Inhibition": "%"}, "values": [
      {"smiles": "Cc1cccc2nc(-c3cccc(-c4ccc(CN5CCCC5CN)cc4)c3)[nH]c12.O=C(O)C(F)(F)F", "note": "(centres undefined)", "Inhibition": 100},
      {"smiles": "CCNc1cc(C(=O)N[C@@H](Cc2ccccc2)[C@H](O)CNC(C)(C)Cc2cccc(Cl)c2)cc(N2CCCCS2(=O)=O)c1.Cl", "Inhibition": 97},
      {"smiles": "Clc1ccc(-c2cc(-c3csc(NCCN4CCCCC4)n3)on2)cc1", "Inhibition": 91},
      {"smiles": "COCCCNC(=N)c1ccc(NC(=O)c2ccc(C(=O)Nc3ccc(C(=N)NCCCOC)cc3)cc2)cc1.Cl", "Inhibition": 100}
    ]},
    {"test_system": "Plasmodium falciparum", "experiment": "GSK_TCMDC: Inhibition of Plasmodium falciparum Dd2 in whole red blood cells, using parasite LDH activity as an index of growth. Test compounds present at 2uM", "format": "functional", "units": {"Inhibition": "%"}, "values": [
      {"smiles": "Cl.c1ccc(-c2ccc3c(Nc4ccc5[nH]ncc5c4)ccnc3c2)nc1", "Inhibition": 99},
      {"smiles": "O=C(O)C(F)(F)F.O=C1CCCN1CCCNCc1cccc(-c2ccc(-c3nc4cc(C(F)(F)F)ccc4[nH]3)s2)c1", "Inhibition": 99},
      {"smiles": "COc1ccc(CNCc2cccc(-c3csc(-c4nc5ccccc5[nH]4)c3)c2)cc1.O=C(O)C(F)(F)F", "Inhibition": 22},
      {"smiles": "O=C(O)C(F)(F)F.O=[N+]([O-])c1cccc(CNCC2CCN(CC3CCCCC3)CC2)c1", "Inhibition": 14},
      {"smiles": "O=S(=O)(c1ccc(Cl)cc1Cl)N1CCCCC(c2ccc(C(F)(F)F)cc2)=N1", "Inhibition": 99},
      {"smiles": "O=C(C=Cc1ccc(Cl)c(Cl)c1)NCCCCCN1CCCC(CCCNS(=O)(=O)c2ccc(Br)cc2)C1", "note": "(centres undefined)", "Inhibition": 5},
      {"smiles": "O=C(CCOc1ccccc1)NCC1CCCO1", "note": "(centres undefined)", "Inhibition": 0},
      {"smiles": "Cn1cncc1CCCN(Cc1ccc(-c2ccc(C(F)(F)F)cc2)cc1)C(=O)Cn1c(CCc2cccc(F)c2F)cc(=O)c2cccnc21", "Inhibition": 59},
      {"smiles": "Cc1ccoc1C(=O)Nc1ccc(-c2cccc(-c3nc4cccc(C)c4[nH]3)c2)cc1", "Inhibition": 69},
      {"smiles": "COc1ccc(-c2cccc(NC(=O)c3ccc(F)cc3)c2)cc1CNC(C)C.O=C(O)C(F)(F)F", "Inhibition": 9},
      {"smiles": "CC(C)Cn1ncc2c3c(N)nc(N)nc3ccc21", "Inhibition": 73},
      {"smiles": "CCCCCCN1CCC(NCc2ccc(Cl)cc2)CC1.O=C(O)C(F)(F)F", "Inhibition": 9},
      {"smiles": "Cn1cncc1CCN(Cc1ccc(-c2ccc(C(F)(F)F)cc2)cc1)C(=O)Cn1c(CCc2cccc(F)c2F)cc(=O)c2cccnc21", "Inhibition": 97},
      {"smiles": "Cl.Nc1c(C(=O)NCCCCN2CCN(c3nsc4ccccc34)CC2)sc2ccccc12", "Inhibition": 0},
      {"smiles": "C=CCn1c(Sc2ccc(C#N)c([N+](=O)[O-])c2)nnc1-c1ccc(Cl)cc1", "Inhibition": 85},
      {"smiles": "O=C(CC1CCCC1)N(Cc1ccc(-c2ccc(CNC3Cc4ccccc4C3)cc2)cc1)CC1CCCCN1.O=C(O)C(F)(F)F", "note": "(centres undefined)", "Inhibition": 86},
      {"smiles": "COc1ccc(-c2ccc(CNCc3ccc(F)cc3)cc2)cc1S(=O)(=O)NCCN1CCCC1.O=C(O)C(F)(F)F", "Inhibition": 33},
      {"smiles": "Cc1ccc(N2CCN(C(=O)c3cccc(-c4cncc5nc(-c6ccco6)n(C)c45)c3)CC2)nc1", "Inhibition": 91},
      {"smiles": "CCCN(Cc1ccc(OCC)cc1)Cc1cc(=O)c2cc(Cl)ccc2[nH]1", "Inhibition": 82},
      {"smiles": "O=CO.O=S1(=O)NCc2ccc(Nc3nccc(Nc4ccc5c(cnn5Cc5ccccc5)c4)n3)cc21", "Inhibition": 33},
      {"smiles": "Cc1cc(Nc2ncc(C#N)c(Nc3ccccc3C(N)=O)n2)ccc1N1CCN(C)CC1.Cl", "Inhibition": 94},
      {"smiles": "O=C(NCCN1CCOCC1)c1csc(C2CCCN(C(=O)c3ccc(O)c(-c4cc(Cl)cc(Cl)c4)c3)C2)n1", "note": "(centres undefined)", "Inhibition": 50},
      {"smiles": "CC(C)N(Cc1cnc2nc(N)nc(N)c2n1)c1ccc(Cl)c(Cl)c1", "Inhibition": 98},
      {"smiles": "CCN(CC)/C(=N/C(=N)Nc1ccc(Br)cc1)NCCCCCCN/C(=N\\C(=N)Nc1ccc(Br)cc1)N(CC)CC", "Inhibition": 95},
      {"smiles": "COc1ccc(-c2cccc(NC(=O)c3ccc(Cl)cc3)c2)cc1CN1CCCN(C)CC1.O=C(O)C(F)(F)F", "Inhibition": 95},
      {"smiles": "Nc1c2ccccc2nc2cc(Cl)ccc12", "Inhibition": 86},
      {"smiles": "COc1ccc(CNCc2cccc(-c3cccc(-c4nc5cccc(C)c5[nH]4)c3)c2)cc1.O=C(O)C(F)(F)F", "Inhibition": 60},
      {"smiles": "COc1ccc(-n2nc(C)c3c2NC(=O)CC3c2ccccc2OCc2ccc(F)cc2)cc1", "note": "(centres undefined)", "Inhibition": 65},
      {"smiles": "COc1ccc(CCNC(=O)c2ccccc2O)cc1-c1ccc(C(C)(C)C)cc1", "Inhibition": 96},
      {"smiles": "Cc1sc(NC(=O)Cc2cccc(C(F)(F)F)c2)nc1-c1cccc(Cl)c1", "Inhibition": 95},
      {"smiles": "CN(c1ccc(NC(=O)Nc2cc(C(C)(C)C)on2)cc1)c1ccnc(NCCOC(=O)Nc2cc(C(C)(C)C)on2)n1.O=C(O)C(F)(F)F", "Inhibition": 54},
      {"smiles": "Cl.Oc1cc(-c2nc(C3(CNCc4ccc(Cl)cc4)CCCCC3)[nH]c2-c2ccncc2)ccc1Cl", "Inhibition": 99},
      {"smiles": "O=C(NC1CCCCN(Cc2ccc3c(c2)OCCO3)C1)c1cc(-c2ccccc2F)cs1.O=C(O)C(F)(F)F", "note": "(centres undefined)", "Inhibition": 19},
      {"smiles": "Cc1cc(N/N=C/c2cccc([N+](=O)[O-])c2)c2ccc(F)cc2n1", "Inhibition": 98},
      {"smiles": "O=C(Nc1cccc(-c2cccc(-c3nc4cc(C(F)(F)F)ccc4[nH]3)c2)c1)c1cccnc1Cl", "Inhibition": 58},
      {"smiles": "Cc1ccc(Cn2ncc(N3CC(C)NC(C)C3)c(Cl)c2=O)cc1NC(=O)Nc1ccc(-c2ccccc2)cc1.O=C(O)C(F)(F)F", "note": "(centres undefined)", "Inhibition": 29},
      {"smiles": "Cc1cccc2nc(-c3cccc(-c4ccc(CN5CCCC5CN)cc4)c3)[nH]c12.O=C(O)C(F)(F)F", "note": "(centres undefined)", "Inhibition": 47},
      {"smiles": "CCNc1cc(C(=O)N[C@@H](Cc2ccccc2)[C@H](O)CNC(C)(C)Cc2cccc(Cl)c2)cc(N2CCCCS2(=O)=O)c1.Cl", "Inhibition": 74},
      {"smiles": "Clc1ccc(-c2cc(-c3csc(NCCN4CCCCC4)n3)on2)cc1", "Inhibition": 30},
      {"smiles": "COCCCNC(=N)c1ccc(NC(=O)c2ccc(C(=O)Nc3ccc(C(=N)NCCCOC)cc3)cc2)cc1.Cl", "Inhibition": 99}
    ]}
  ]
}
